Structures can show the parent of a compound that is named as a salt. ± gives the standard deviation of the averaged measurements.
The compounds below were run on Toxoplasma gondii RH (in HFF) (assay: parasite growth relative to the screen mean (all compounds = 100%); higher = less inhibition of parasite growth). Details: 5 µM; 72 h; oxygen 21 %.
How it was run: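 Growth values are relative to the mean of the whole screen and averaged over duplicate screens, with all compounds together set to 100%. Parasites (RH β-Gal–GFP Toxoplasma, MOI 1:5) were added within 2 h of pinning compounds at 5 µM final onto confluent human foreskin fibroblasts and grown 72 h at 21% O2. Parasite number came from CPRG β-Gal readings against in-plate standard curves.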

Structure (SMILES)	parasite growth
Brc1c(NC2=NCCN2)ccc2nccnc12	128 ± 24%
Oc1ccc(C2CNCCc3c2cc(O)c(O)c3Cl)cc1 (stereo not drawn) [Fenoldopam hydrochloride]	105 ± 14%
CC(C)[C@H](NS(=O)(=O)c1ccc(-c2ccc(Br)cc2)cc1)C(=O)O	130 ± 34%
C/C=C1\C(=O)C[C@H]2[C@@H]3CCC4=CC(=O)CC[C@]4(C)[C@H]3CC[C@]12C [Guggulsterone]	90.6 ± 26%
CC(C)NCC(O)COc1cccc2ccccc12 (stereo not drawn) [Propranolol hydrochloride]	99.4 ± 14%
C[C@]12CC[C@@H]3c4ccc(O)cc4C[C@@H](CCCCCCCCC[S+]([O-])CCCC(F)(F)C(F)(F)F)[C@H]3[C@@H]1CC[C@@H]2O (stereo partly drawn)	43.7 ± 11%
O=[N+]([O-])c1cccc2c[nH]nc12	97.2 ± 10%
O=C(O)COCCN1CCN(C(c2ccccc2)c2ccc(Cl)cc2)CC1 (stereo not drawn) [Cetirizine dihydrochloride]	136 ± 34%
CC(C)(Oc1ccc(Cl)cc1)C(=O)O [Clofibric acid]	127 ± 43%
CC(=O)O[C@@H]1C[C@H]2C(C)(C)C(=O)C=C[C@]2(C)[C@H]2CC[C@@]3(C)[C@H](c4ccoc4)OC(=O)[C@H]4O[C@]43[C@@]21C [Gedunin]	62.3 ± 9.6%
O=C(NCCNCC(O)COc1ccc(O)cc1)N1CCOCC1 (stereo not drawn) [Xamoterol hemifumarate]	117 ± 12%
COc1ccccc1N1CCN(CCCCN2C(=O)c3ccccc3C2=O)CC1 [NAN-190 hydrobromide]	133 ± 11%
c1ccc(CN(CC2=NCCN2)c2ccccc2)cc1 [Antazoline hydrochloride]	114 ± 25%
COc1ccc([C@@H]2Sc3ccccc3N(CCN(C)C)C(=O)[C@@H]2OC(C)=O)cc1 [Diltiazem hydrochloride]	94.4 ± 43%
CNc1cc2c(Nc3cccc(Br)c3)ncnc2cn1	128 ± 11%
Cc1cc(C)c(/C=C2\C(=O)Nc3ccccc32)[nH]1	198 ± 12%
CN(CCc1ccc(Cl)c(Cl)c1)CC(O)COc1ccc(NS(C)(=O)=O)cc1 (stereo not drawn)	58.1 ± 4.3%
COc1cc2c(cc1OC)-c1cc3nc4ccccc4nc3n1C(C)(C)C2	< 0%
CCCCCS(=O)(=O)CCCCCCCCCCn1c(-c2ccc(O)cc2)c(C)c2cc(O)ccc21	132 ± 30%

Structure (SMILES)	parasite growth
COc1ccccc1N1CCN(CCN2C(=O)CC3(CCCC3)CC2=O)CC1 [BMY 7378 dihydrochloride]	81.06 ± 0.29%
CCCCOC(=O)c1cc2c(cn1)[nH]c1ccccc12	150 ± 37%
O=C1NC(=O)C(c2ccccc2[N+](=O)[O-])=C1Nc1ccc(O)c(Cl)c1	155 ± 3.7%
O=Nc1ccc(O)c2ncccc12	< 0%
Cc1cc(I)ccc1Nc1c(C(=O)NOCC2CC2)cc(F)c(F)c1F	107 ± 21%
CS(=O)(=O)Nc1c(O)ccc2c1CCCC2C1=NCCN1 (stereo not drawn)	101 ± 12%
CCCCn1c(=O)c2[nH]c(C34CC5CC(CC3C5)C4)nc2n(CCCO)c1=O	101 ± 16%
CC1CCN(CCCC(=O)c2ccc(F)cc2)CC1 [Melperone hydrochloride]	126 ± 12%
Nc1ncnc2c1nc(Br)n2[C@@H]1O[C@@H]2COP(=O)(O)O[C@H]2[C@H]1O [8-Bromo-cAMP, sodium salt]	125 ± 25%
COc1cc2c(Nc3ccc(NC(=O)c4ccccc4)cc3)ncnc2cc1OCCCN1CCOCC1	17.4 ± 8.7%
c1ccc(CN2CCC3(CCc4ccccc43)CC2)cc1 [L-693,403 maleate]	135 ± 10%
CCCCN1CCC(CCC(=O)c2cc(Cl)c(N)cc2OC)CC1	67.2 ± 14%
CC#CCOC(=O)c1c(C)nc2sc3c(c2c1N)CCC(O)C3 (stereo not drawn)	117.8 ± 0.28%
CC[C@H](C)C(=O)O[C@H]1C[C@H](O)C=C2C=C[C@H](C)[C@H](CC[C@@H](O)C[C@@H](O)CC(=O)O)[C@H]21 [Pravastatin sodium salt]	127 ± 9.5%
O=S(=O)(c1cccc2cnccc12)N1CCCNCC1 [Fasudil hydrochloride]	90.6 ± 21%
CC(NC(=O)c1ccccc1/N=C/c1c(O)ccc2ccccc12)c1ccccc1 (stereo not drawn) [Sirtinol]	97.5 ± 34%
CC(C)NC[C@H](O)COc1cccc2ccccc12 [(S)-(-)-Propranolol hydrochloride]	81.8 ± 3.3%
CS(=O)(=O)CCNCc1nc(-c2ccc3ncnc(Nc4ccc(OCc5cccc(F)c5)c(Cl)c4)c3c2)cs1	63.4 ± 19%
Cl/C(=C\n1cncn1)c1ccc(Cl)cc1Cl [Loreclezole hydrochloride]	146 ± 12%

From the supplement of paper PMC4894684
